16 compounds from ChEMBL document CHEMBL3988442, “University of Dundee, Small-Polar-MMV Screening Library” (2021) can be followed below.

The target in assay [1] is T1, Aspartate--tRNA(Asp/Asn) ligase (Mycobacterium tuberculosis (strain ATCC 25618 / H37Rv)) (UniProt P9WFW3). Note: in the data most compounds retested in dose-response had high values.
T1 sequence (whole entry): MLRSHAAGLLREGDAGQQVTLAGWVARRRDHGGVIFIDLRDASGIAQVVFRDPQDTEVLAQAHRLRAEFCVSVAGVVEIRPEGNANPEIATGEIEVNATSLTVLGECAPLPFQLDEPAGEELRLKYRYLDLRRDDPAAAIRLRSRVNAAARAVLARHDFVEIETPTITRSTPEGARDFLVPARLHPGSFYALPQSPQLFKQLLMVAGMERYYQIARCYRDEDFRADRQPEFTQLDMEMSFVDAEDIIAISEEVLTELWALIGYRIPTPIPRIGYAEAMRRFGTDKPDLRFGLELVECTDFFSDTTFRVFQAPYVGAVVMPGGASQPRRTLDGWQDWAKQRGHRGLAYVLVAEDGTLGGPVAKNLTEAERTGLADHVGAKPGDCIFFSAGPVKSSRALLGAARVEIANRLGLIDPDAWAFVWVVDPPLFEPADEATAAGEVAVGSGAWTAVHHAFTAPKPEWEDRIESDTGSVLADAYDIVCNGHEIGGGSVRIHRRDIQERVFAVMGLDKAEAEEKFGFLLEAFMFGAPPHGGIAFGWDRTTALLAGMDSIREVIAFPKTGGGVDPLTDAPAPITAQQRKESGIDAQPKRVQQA
Nature of the assay: Assay for Asp RNA synthetase-1 from Mycobacterium tuberculosis. Conditions: 30 µM. The assay is classed as functional. On the set-up: scale not given: direction of the effect not stated beside the values.

Assay [2] concerns the target Shiga toxin 2 (Escherichia coli O157:H7) (UniProt P09385+P09386). Nature of the assay: E. coli 0.157:H7 Shiga Toxin SOP - stx2 screening assay. Details: scale not given: direction of the effect not stated beside the values. It is filed as functional. Conditions: 30 µM.

Consider `c1cnc(NCc2noc3c2CN(CCN2CCCC2)CC3)nc1`, for which the Percent Effect is 1.46% in assay [1] and -35.5% in assay [2].

On to `CC(C)c1cc2c(O)nc(CSCC(=O)O)nc2s1`, for which the Percent Effect was -0.29% in assay [1] and -12.1% in assay [2].

With `O=C(CCN1CCCC1c1cccs1)N1CCc2sccc2C1` (configuration not stated), the Percent Effect in assay [1] was -0.954%; in assay [2], 1.91%.

Take `COCCCN1CCCN(C(C)C(=O)Nc2ccnn2C(C)C)CC1` (configuration not stated): the figures for the Percent Effect in assay [1] and in assay [2] were -3.7% and 11.2%, respectively.

With `c1ccc(CN2CC[C@@H]3O[C@@H](COCC4CCOCC4)CC[C@@H]32)nc1`, the Percent Effect in assay [1] was 7.81%; in assay [2] it was -21.9%.

As to `CN(Cc1ccc(F)cc1)[C@@H]1CN(C(=O)c2cccs2)C[C@H]1O`, the Percent Effect is 4.22% in assay [1] and -17.2% in assay [2].

For `Cc1ccc(CNC(=O)N2CCCCC2CCNS(C)(=O)=O)cc1` (configuration not stated), the Percent Effect in assay [1] was found to be 1.04%; in assay [2] it was 6.21%.

`O=C(c1ccoc1)N1CC[C@@H]2[C@H]1CCC(=O)N2c1ccccc1`: the Percent Effect in assay [1] came out at 1.49%; in assay [2] it was 1.4%.

For `CCn1nc(CC(C)C)cc1C(=O)NCCCOC`, the Percent Effect is -0.668% in assay [1] and 11.5% in assay [2].

Turning to `CC(C)c1cc(C(=O)N2CCN(Cc3ccsc3)CC2)n[nH]1`, the Percent Effect in assay [1] is -1.06%; in assay [2], 9.72%.

Take `O=C(c1ccc2c(c1)COC2)N1CCC(Nc2cccnn2)CC1`: the Percent Effect was -1.3% in assay [1] and -8.52% in assay [2].

Take `Cc1cc(C(=O)N2CC[C@H](OCC3CC3)[C@@H]2Cc2cccnc2)no1`: the figures for the Percent Effect in assay [1] and in assay [2] were 1.17% and 1.88%, respectively.

With `COC(=O)CCC(=O)N1CCC2(CN(Cc3cccc(F)c3)C2)C1`, the Percent Effect in assay [1] is 8.76%; in assay [2], 2.07%.

For `Cc1cccc(CN2CC3(CCNCC3)OCC2=O)n1`, the Percent Effect in assay [1] was determined as 5.56%; in assay [2] it was 5.99%.

As for `CN1CCN(c2ncc3c(=O)n(-c4cccc(F)c4)c(=O)[nH]c3n2)CC1`, the Percent Effect in assay [1] was 11.2%; in assay [2], -20.7%.

As for `O=C(c1ccco1)N1CCCC(c2cc(C(F)F)n3ncnc3n2)C1` (configuration not stated), the Percent Effect in assay [1] is -0.849%; in assay [2], -7.72%.
